Assay results published in PubChem BioAssay (NCI).
This is part of a sample that, as a whole, favours compounds with a hit. Of some 83,000 tested, about 20% had one in any assay.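 Values shown are percent growth following 48 h exposure of cells in 96-well plates to a single concentration of compound; below 10 was considered active.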 Unmarked numbers belong to inactive results. Activity calls are given as the source filed them.

test system: KM12 colon; test: NCI-60 one-dose screen, 48 h (100 = growth as untreated, 0 = no growth, -100 = all killed); conditions: 10 µM unless noted
Protocol: Growth inhibition of the KM12 human tumor cell line is measured as a screen for anti-cancer activity. Cells are grown in 96 well plates and exposed to the test compound for 48 hours. Compounds are tested at a single concentration, which is 10^-5 M for most compounds. The reported endpoint is percent growth (GI% or GIPRCNT), where numbers from 0 - 100% represent growth inhibition, and numbers from -100% - 0 represent cell death. For example, a value of 40 represents 60% growth inhibition. A value of 0 means no net growth occurred over the course of the experiment. A value of -40 indicates 40% of cells at the beginning of the experiment died by the end of the experiment. A value of -100 means all cells are dead at the end of the experiment.
NCI-60 Human Tumor Cell Lines Screen was performed using the standard one-dose NCI protocol, which is described in more detail at https://dtp.cancer.gov/discovery_development/nci-60/default.htm.
Compounds with GIPRCNT values below 10 were considered active. Activity score was based on GIPRCNT using the following formula: […]
Score is 0 for GIPRCNT values of 100 or above, 50 for GIPRCNT values of 0, and 100 for GIPRCNT values of -100.

| SMILES | growth |
| --- | --- |
| CCCCCCCCCCCCCCCCNC(=O)Nc1ccc2ccccc2c1 | 111% |
| O=C1C(=O)c2c(nc3ccc(Cl)cn23)-c2ccccc21 | -68.7% (active) |
| C[C@H]1O[C@@H](O[C@H]2[C@@H](O)C[C@H](O[C@H]3[C@@H](O)C[C@H](O[C@H]4CC[C@]5(C)C6C[C@@H](O)[C@]7(C)[C@@H](C8=CC(=O)OC8)CC[C@]7(O)C6CC[C@@H]5C4)O[C@@H]3C)O[C@@H]2C)C[C@H](O)[C@@H]1O (stereo not given in full) | -100% (active) |
| O=C(NC1CCS(=O)(=O)C1)c1ccc(C(=O)c2ccccc2)cc1 (stereo not given) | 125% |
| N#Cc1c(-c2ccccc2)cc(-c2ccccc2)n(CCCCCCC(=O)O)c1=O | 98.9% |
| O=C(CNc1ccc2c(c1)C(=O)c1ccccc1C2=O)Nc1ccc2c(c1)C(=O)c1ccccc1C2=O | -91.4% (active) |
| OCc1n(Cc2ccc3ccccc3c2)cc[n+]1Cc1ccc2ccccc2c1 | 39.3% |
| CC(C)CNc1nc(N=[N+]=[N-])nc(NCC(C)C)n1 | 53.6% [100 µM] |
| CNNc1ncnc2c1cnn2-c1ccc(S(N)(=O)=O)cc1 | 91.9% |
| Cn1cnc([N+](=O)[O-])c1Sc1nc(N)nc2nc[nH]c12 | 23.5% |
| CCCn1c(N)c(C(=O)CNc2ccc(I)cc2)c(=O)[nH]c1=O | 43.7% |
| CCSc1nc(-c2ccco2)n2nc(-c3ccco3)cc2n1 | 63.8% |
| O=c1c2c(=NCCCN3CCCC3)cc3c(=O)n(CCCN4CCCC4)c(=O)c4c(NCCCN5CCCC5)cc(c(O)n1CCCN1CCCC1)c2c4-3 | 0.818% (active) |
| CCOC(=O)CNC(=O)C1(NC(=O)CNC(=O)OCc2ccccc2)CCCC1 | 108% |
| CC[C@@H](c1ccc(O)c(O)c1)[C@@H](CC)c1ccc(O)c(O)c1 | 102% |
| Cc1sc2nc3c4ccccc4c(NCCCN(C)C)nn3c(=O)c2c1C | 31.5% |
| CCOC(=O)c1cnc2c(C)cc(C)cc2c1NCCCN(C)C | 31.6% |
| O=c1[nH]cc(Nc2cc(Cl)c3nonc3c2[N+](=O)[O-])c(=O)[nH]1 | 109% |
| COc1cccc(-c2nc(-c3ccc(N)cc3)co2)c1 | 99.2% |
| CCCCCc1c(C)[nH]c(/C=C2\N=C(c3ccc[nH]3)C=C2OCc2ccccc2)c1C | -80.9% [100 µM] (active) |

| SMILES | growth |
| --- | --- |
| C[C@H]1C(=O)N2c3ccccc3[C@@]3(O)C[C@@H](n4cnc5ccccc5c4=O)C(=O)N1[C@@H]23 | 113% |
| COc1ccc2cc(-c3nc4ccccc4[nH]3)c(=O)oc2c1 | 93.8% |
| Cc1ccc(S(=O)(=O)N2CCN(C(=O)CSc3nc4ccc(C)cc4[nH]3)CC2)cc1 | 105% |
| CC(=O)N1N=C(c2ccc(Nc3nc(NCCO)nc(NCCO)n3)cc2)CC1c1ccc(Cl)cc1 (stereo not given) | 100% |
| COc1ccc2c3c(ccc2c1)C(=O)/C(=C\O)CC3 | 99.5% |
| OCCN1CCN(CCCN2c3ccccc3Sc3ccc(C(F)(F)F)cc32)CC1 | 9.9% (active) |
| Oc1c(N=Nc2nn[nH]n2)ccc2ccccc12 | 80.1% |
| COc1ccc(N2CCN(CC(=O)N3CCN(c4nnc(-c5ccc(Cl)cc5)c(-c5ccc(Cl)cc5)n4)CC3)CC2)cc1 | 44.7% |
| c1ccc(-c2n(Cc3ccc4ccccc4c3)cc[n+]2Cc2ccc3ccccc3c2)cc1 | -81.5% (active) |
| N#Cc1c(-c2ccc(F)cc2)n2c(nc1=O)SC(=O)C2=O | 104% |
| COc1ccc(Cl)cc1Nc1nc(C(F)(F)F)ccc1C(=O)N/N=C/c1c(Cl)cccc1Cl | 52.7% |
| Cc1nn(-c2nc3ccccc3s2)c(C)c1Oc1ccccc1O | 63.6% |
| O=C1/C(=C/c2cccc(Cl)c2)CCc2ccccc21 | 87.9% |
| CC[n+]1c(/C=C/c2ccc(N3CCCC3)cc2)cccc1/C=C/c1ccc(N2CCCC2)cc1 | -81.5% (active) |
| Nc1ccc(Oc2c(F)c(F)c(Oc3ccc(N)cc3)c(F)c2F)cc1 | 110% |
| CCSc1ncc(Br)c(Sc2nc(N)nc3nc[nH]c23)n1 | 79% |
| COc1ccc(-c2ccc(O)c(C(=O)/C=C/c3cc(OC)c(OC)c(OC)c3)c2)cc1 | 79.9% |
| O=C(/C=C/c1ccc([N+](=O)[O-])cc1)c1ccc2c3c(cccc13)CC2 | 72.5% |
| COP(=O)(OC)C(c1ccccc1)(c1ccccc1)c1ccccc1 | 93.7% |
| COC(=O)c1c(NC(=O)CSc2nnnn2-c2ccc(OC)cc2)sc(C)c1C | 98.7% |
